Drawing on PubChem BioAssay (NCI), this text covers growth for 15 molecules.

SMILES strings stand for the structures. Compounds without any hit were thinned out: in the full panel of roughly 83,000, 20% have a hit.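 Testing used 96-well plates and a 48-hour single-concentration exposure. Example: -40 means 40% of the starting cells died.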 Unmarked numbers belong to inactive results. Calls of active or inactive are those of the source. The calls were made as follows: active = growth percent below 10; inactive = the rest.

Some test systems named below: T-47D breast; BT-549 breast; MDA-MB-435 melanoma; SW-620 colon; MCF7 breast; HCT-116 colon; HCC-2998 colon; KM12 colon.
What all share (assay): NCI-60 one-dose screen, 48 h (100 = growth as untreated, 0 = no growth, -100 = all killed)
Settings in all cases: 10 µM unless noted

In the case of `COc1ccc(-c2n[nH]nc2-c2csc3ccccc23)cc1OC`, the growth was 28.5% in the test with T-47D breast; 16.9% in the test on BT-549 breast; -31.8% (active) in the test with MDA-MB-435 melanoma; 21.3% in the test with SW-620 colon; 17.1% in the test on MCF7 breast; 22.4% in the test on HCT-116 colon. For the same molecule, the growth is 72.1% with HCC-2998 colon and 27.6% in the test with KM12 colon.

Take `O=C1/C(=C/c2ccccc2)SC(=S)N1CCc1ccc(O)cc1`: the growth in the test on T-47D breast was 54.3%; with BT-549 breast, 106%; with MDA-MB-435 melanoma, 96.2%; with SW-620 colon, 95.6%; in the test with MCF7 breast, 112%; in the test with HCT-116 colon, 95.9%. Also, the growth with HCC-2998 colon is 107%; with KM12 colon, 87.8%.

On to `Cn1cc(-c2nonc2-c2c[nH]c3ccc(F)cc23)c2cccnc21`, for which the growth in the test on T-47D breast is 16.2%; with BT-549 breast, 93.1%; with MDA-MB-435 melanoma, 62.3%; in the test with SW-620 colon, 97.3%; in the test on MCF7 breast it was 23.5%; with HCT-116 colon, 90.9%. In addition, the growth is 91.8% in the test with HCC-2998 colon and 67.4% in the test with KM12 colon.

Take `Cc1c(/C=C/[N+](=O)[O-])ccc2c1[nH]c1ccccc12`: the growth with T-47D breast is 78.1%; in the test with BT-549 breast it was 59.2%; in the test with MDA-MB-435 melanoma, -11.2% (active); in the test on SW-620 colon, 77.7%; in the test with MCF7 breast, -11.9% (active); with HCT-116 colon it was -97.8% (active). Further, the growth was -30.7% (active) in the test with HCC-2998 colon and 52.4% with KM12 colon.

In the case of `CC1=CC(C)(C)Nc2ccc(Cc3ccc4c(c3)C(C)=CC(C)(C)N4)cc21`, the growth in the test on T-47D breast is 76.2%; in the test with BT-549 breast, 80.1%; in the test on MDA-MB-435 melanoma, 120%; with SW-620 colon, 130%; with MCF7 breast, 84.2%; in the test with HCT-116 colon, 83.5%. For the same molecule, the growth in the test on KM12 colon was 105%.

As for `CCOC(=O)c1cc(C(=O)c2ccc(O)c(O)c2)n2ccc(-c3ccn4c(C(=O)c5ccc(O)c(O)c5)cc(C(=O)OCC)c4c3)cc12`, the growth with T-47D breast was 77.4%; in the test with BT-549 breast, 96%; in the test on MDA-MB-435 melanoma it was 99.9%; with SW-620 colon, 96.1%; in the test with MCF7 breast, 99.1%; in the test on HCT-116 colon, 98.2%. Moreover, the growth in the test with HCC-2998 colon is 104%; in the test with KM12 colon it was 97%.

In the case of `COc1cc(Nc2cc(C)nc(N3CCN(c4ccnc5cc(Cl)ccc45)CC3)n2)cc(OC)c1`, the growth was 8.17% (active) in the test on T-47D breast; 41.8% in the test with BT-549 breast; -2.88% (active) in the test with MDA-MB-435 melanoma; 15.9% with SW-620 colon; 5.32% (active) in the test on MCF7 breast; 2.14% (active) in the test on HCT-116 colon. In addition, the growth was 7.77% (active) with HCC-2998 colon and 3.72% (active) in the test on KM12 colon.

With `CC1=CC(=NN=c2cc(C)n([O-])c(C)c2)C=C(C)[N+]1=O`, the growth in the test on T-47D breast was 43.9%; in the test on BT-549 breast, 75.1%; in the test on MDA-MB-435 melanoma, 85.9%; in the test with SW-620 colon it was 101%; in the test with MCF7 breast, 19.3%; in the test on HCT-116 colon it was 83.1%. Moreover, the growth in the test with HCC-2998 colon was 63.2%; in the test on KM12 colon, 95.3%.

As to `C#CCOc1ccc2ncnc(NCc3cccc(NC(=O)CCl)c3)c2c1`, the growth with T-47D breast is 33.2% [8.25 µM]; in the test with BT-549 breast it was 46.6% [8.25 µM]; in the test on MDA-MB-435 melanoma it was 53.4% [8.25 µM]; in the test on SW-620 colon it was 19.9% [8.25 µM]; in the test on MCF7 breast, 15.5% [8.25 µM]; with HCT-116 colon it was 14.6% [8.25 µM]. For the same molecule, the growth in the test on HCC-2998 colon was 99.7% [8.25 µM]; in the test on KM12 colon, 59.7% [8.25 µM].

As to `CN1CCN(c2nc(NCCCNc3ccnc4cc(Cl)ccc34)c3ccccc3n2)CC1`, the growth in the test with T-47D breast is 40.7%; in the test with BT-549 breast it was 74.5%; in the test with MDA-MB-435 melanoma, -22.4% (active); in the test with SW-620 colon, 15.7%; with MCF7 breast, 29.9%; in the test on HCT-116 colon, 37.3%. Besides, the growth with HCC-2998 colon is 37.2%; in the test on KM12 colon, 41.9%.

For the molecule `N#C/C(=C\c1ccc(-c2cc(C(F)(F)F)ccc2Cl)o1)c1nc(-c2ccco2)cs1`, the growth with T-47D breast was 80.1%; with BT-549 breast it was 114%; with MDA-MB-435 melanoma, 102%; in the test with SW-620 colon, 103%; in the test with MCF7 breast, 45.3%; in the test on HCT-116 colon, 104%. The growth with HCC-2998 colon is 104%; in the test on KM12 colon, 99.9%.

On to `COc1ccc(-n2nc(C)c3c(Nc4ccc(NC(=O)Nc5c(Cl)cccc5Cl)cc4)ncnc32)cc1`, for which the growth in the test on T-47D breast is 40%; with BT-549 breast, 57.9%; in the test on MDA-MB-435 melanoma it was 49.1%; with SW-620 colon it was 48.6%; in the test with MCF7 breast, 58.5%; in the test on HCT-116 colon, 25%. In addition, the growth with HCC-2998 colon was 51%; with KM12 colon, 18%.

As to `CCC(=O)c1ccc(Cl)s1`, the growth is 105% with T-47D breast; 90.5% with BT-549 breast; 114% in the test on MDA-MB-435 melanoma; 104% with SW-620 colon; 97.8% with MCF7 breast; 101% in the test on HCT-116 colon. Also, the growth in the test on HCC-2998 colon is 102%; with KM12 colon, 107%.

As to `CC(C)(O)c1cn(CCCCN2C(=O)C(=O)c3ccccc32)nn1`, the growth was 99.5% with T-47D breast; 110% with BT-549 breast; 101% in the test on MDA-MB-435 melanoma; 99.6% with SW-620 colon; 93.9% in the test with MCF7 breast; 101% with HCT-116 colon. In addition, the growth in the test with HCC-2998 colon is 103%; in the test on KM12 colon, 101%.

In the case of `Cc1nn(-c2cc(=O)[nH]c3ccc(Cl)cc23)c(N)c1C#N`, the growth in the test with T-47D breast is 97.1%; in the test with BT-549 breast, 111%; in the test with MDA-MB-435 melanoma, 103%; in the test with SW-620 colon, 98.7%; in the test with MCF7 breast it was 92.3%; in the test on HCT-116 colon, 101%. Besides, the figures for the growth in the test with HCC-2998 colon and with KM12 colon were 102% and 104%, respectively.
